Assay results from PubChem BioAssay (NCI).
This is part of a sample that, as a whole, favours compounds with a hit. Of some 83,000 tested, about 20% had one in any assay.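 Each cell line was grown in a 96-well plate and treated with one concentration of compound for 48 hours. Values below 10 were considered active.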 Active and inactive are the calls of the source.

What was measured:
Test in all cases: NCI-60 one-dose screen, 48 h (100 = growth as untreated, 0 = no growth, -100 = all killed)
Conditions in all cases: 10 µM unless noted
NCI-H23 lung = tested on: NCI-H23 lung
NCI-H226 lung = tested on: NCI-H226 lung
NCI-H322M lung = tested on: NCI-H322M lung
HOP-62 NSCLC = tested on: HOP-62 NSCLC
NCI-H460 lung = tested on: NCI-H460 lung
HOP-92 NSCLC = tested on: HOP-92 NSCLC
NCI-H522 lung = tested on: NCI-H522 lung
A549/ATCC NSCLC = tested on: A549/ATCC NSCLC
786-0 renal = tested on: 786-0 renal
COLO 205 colon = tested on: COLO 205 colon
DU-145 prostate = tested on: DU-145 prostate
MALME-3M melanoma = tested on: MALME-3M melanoma
MDA-MB-231 breast = tested on: MDA-MB-231 breast
RXF 393 renal = tested on: RXF 393 renal
SF-268 CNS = tested on: SF-268 CNS
SF-295 CNS = tested on: SF-295 CNS
SF-539 CNS = tested on: SF-539 CNS
UACC-257 melanoma = tested on: UACC-257 melanoma
M14 melanoma = tested on: M14 melanoma
K-562 leukemia = tested on: K-562 leukemia

Measured: growth

CC/C=C\C[C@H]1C/C=C2/C(=O)C=C[C@H]2C/C=C\CCCC(=O)O1
inactive: NCI-H23 lung 39.4% | NCI-H226 lung 40.5% | NCI-H322M lung 37.7% | HOP-62 NSCLC 22.5% | NCI-H460 lung 27.4% | HOP-92 NSCLC 51.2% | A549/ATCC NSCLC 29.5% | 786-0 renal 24.7% | DU-145 prostate 15% | MALME-3M melanoma 75.1% | MDA-MB-231 breast 40.5% | RXF 393 renal 36.6% | SF-268 CNS 39.9% | SF-295 CNS 23.3% | SF-539 CNS 14.7% | UACC-257 melanoma 47.1% | M14 melanoma 19.1%
active: NCI-H522 lung -17.7% | COLO 205 colon 6.26%

OCCNc1nccc(N2CCN(c3ccnc4cc(Cl)ccc34)CC2)n1
inactive: NCI-H23 lung 80.5% | NCI-H226 lung 92.2% | NCI-H322M lung 84.2% | HOP-62 NSCLC 56.3% | NCI-H460 lung 96.8% | HOP-92 NSCLC 88.7% | NCI-H522 lung 65.2% | A549/ATCC NSCLC 80.6% | 786-0 renal 92.8% | COLO 205 colon 65.6% | DU-145 prostate 98.8% | K-562 leukemia 24.2% | MDA-MB-231 breast 54.9% | RXF 393 renal 77.1% | SF-268 CNS 82.7% | SF-295 CNS 58% | SF-539 CNS 79.6% | UACC-257 melanoma 84% | M14 melanoma 68.7%

O=C(CN1CCCCC1)Nc1ccc2oc(=O)ccc2c1
inactive: NCI-H23 lung 97.5% | NCI-H226 lung 95.8% | NCI-H322M lung 105% | HOP-62 NSCLC 99.7% | NCI-H460 lung 104% | HOP-92 NSCLC 91.3% | NCI-H522 lung 84.6% | A549/ATCC NSCLC 100% | 786-0 renal 107% | COLO 205 colon 119% | DU-145 prostate 113% | MALME-3M melanoma 106% | MDA-MB-231 breast 105% | RXF 393 renal 113% | SF-268 CNS 97.5% | SF-295 CNS 106% | SF-539 CNS 129% | UACC-257 melanoma 96.3% | M14 melanoma 106%

Clc1ccc2nc3nc4ccc[nH]c4cc3c2c1
inactive: NCI-H23 lung 73.7% | NCI-H226 lung 83.8% | NCI-H322M lung 65.1% | HOP-62 NSCLC 89.7% | NCI-H460 lung 54.4% | HOP-92 NSCLC 105% | NCI-H522 lung 81.1% | A549/ATCC NSCLC 79.2% | 786-0 renal 105% | COLO 205 colon 98.9% | DU-145 prostate 100% | MALME-3M melanoma 87.2% | MDA-MB-231 breast 99.6% | RXF 393 renal 116% | SF-268 CNS 97.9% | SF-295 CNS 101% | SF-539 CNS 83.7% | UACC-257 melanoma 85.8% | M14 melanoma 106%

CS(=O)(=O)c1ccc(-n2nc(-c3ccc(Br)cc3)c3ccccc3c2=O)cc1
inactive: NCI-H23 lung 95% | NCI-H226 lung 100% | NCI-H322M lung 109% | HOP-62 NSCLC 97.2% | NCI-H460 lung 99.1% | HOP-92 NSCLC 85.7% | NCI-H522 lung 97% | A549/ATCC NSCLC 97.9% | 786-0 renal 121% | COLO 205 colon 103% | DU-145 prostate 99.2% | K-562 leukemia 90.9% | MDA-MB-231 breast 90.1% | RXF 393 renal 97.1% | SF-268 CNS 95% | SF-295 CNS 94% | SF-539 CNS 96.2% | UACC-257 melanoma 97.3% | M14 melanoma 107%

Cc1cc(N2CCOCC2)nc(N[C@@H]2CCC[C@H](Nc3ccnc4cc(Cl)ccc34)C2)n1
inactive: NCI-H23 lung 62% | NCI-H226 lung 34.2% | NCI-H322M lung 27.2% | NCI-H460 lung 12.2% | A549/ATCC NSCLC 13.8% | DU-145 prostate 26.2% | SF-268 CNS 19.1%
active: HOP-62 NSCLC -15.2% | HOP-92 NSCLC -21.7% | NCI-H522 lung -26.8% | 786-0 renal -73% | COLO 205 colon -82% | MALME-3M melanoma -75.3% | MDA-MB-231 breast -53.7% | RXF 393 renal -57.6% | SF-295 CNS -66.2% | SF-539 CNS -79.7% | UACC-257 melanoma -86.4% | M14 melanoma -86.7%

COc1ccc(C2Nc3c(c(C(C)(C)C)nn3-c3ccccc3)C(=O)CS2)cc1 (configuration not stated)
inactive: NCI-H23 lung 99.6% | NCI-H226 lung 98.2% | NCI-H322M lung 104% | HOP-62 NSCLC 106% | NCI-H460 lung 106% | HOP-92 NSCLC 91.7% | NCI-H522 lung 84.5% | A549/ATCC NSCLC 89.3% | 786-0 renal 113% | COLO 205 colon 103% | DU-145 prostate 101% | K-562 leukemia 98.5% | MALME-3M melanoma 98% | MDA-MB-231 breast 94.2% | RXF 393 renal 103% | SF-268 CNS 98% | SF-539 CNS 109% | UACC-257 melanoma 101% | M14 melanoma 112%

NC(=O)c1cc(I)ccc1NC(=O)/C=C/c1ccccc1Cl
inactive: NCI-H23 lung 43.4% | NCI-H226 lung 44.1% | NCI-H322M lung 55.5% | HOP-62 NSCLC 83% | HOP-92 NSCLC 48.3% | A549/ATCC NSCLC 15.7% | 786-0 renal 48.1% | MALME-3M melanoma 67.5% | MDA-MB-231 breast 23.3% | SF-268 CNS 36.8% | UACC-257 melanoma 65.7%
active: NCI-H460 lung 0.527% | NCI-H522 lung -45.9% | COLO 205 colon -26.7% | DU-145 prostate -18.8% | K-562 leukemia 5.46% | RXF 393 renal -17.9% | SF-539 CNS -35.7% | M14 melanoma 4.96%
